Assay results reported in PubChem BioAssay (NCATS).
Results filed as inconclusive are left out. Calls of active or inactive are those of the source. Calls come from the whole dose curve; as a rule, active = well fitted curve in the direction sought with a large enough effect; inconclusive = small, poorly fitted or top-dose-only effect, or another doubt; inactive = no such curve, though single readings can be large; an effect the other way counts as inactive or inconclusive. Numbered stars: 1 amine (or outer) side, 2 acyl side, 3 side chain; on linkers, the order of the positions; unused ones are H or OH. Bridge positions count the residues as written; N and C are the ends. Square brackets hold non-standard residues; d marks the D form. Peptide text beside a SMILES is read from it. I, II: the chains in the order shown. Actinocin(9to1) = Cc1c2oc3c(C)ccc(C(=O)[*:1])c3nc-2c(C(=O)[*:2])c(N)c1=O; NMeV = CN[C@H](C(=O)O)C(C)C; Sar = CNCC(=O)O

Columns and labels:
HaCat [1] = experiment: Cytotoxic Profiling of Annotated Libraries Using Quantitative High-Throughput Screening (AID 1296008); conditions: Five cell lines viability, CellTiter-Glo ATP luminescence, 48-72 h; max response: stronger effect = lower value; note: nearly all actives have a fitted effect of over 60% in size
Method in brief: (§1)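 Cells exposed to compounds for 48 or 72 hr at 37 degrees Celsius. Viability read as ATP-coupled luminescence with CellTiter-Glo after 10 min at room temperature.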

KB-3-1 = experiment: as above; conditions: Five cell lines viability, CellTiter-Glo ATP luminescence, 48-72 h; max response: stronger effect = lower value
Method in brief: as §1

MCC-13 = experiment: qHTS assay to identify novel small-molecules to repurpose for Merkel cell carcinoma treatment (AID 1296009); conditions: MCC and control cell lines, CellTiter-Glo viability, 72 h; series mostly up to 46 µM; note: nearly all actives have a fitted effect of over 60% in size
Method in brief: (§2)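 Cells were incubated with compound for 72 hr at 37 degree celsius before CellTiter-Glo addition. Luminescence was normalized with no-cell wells as full cytotoxicity and DMSO as baseline.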

MKL-2 = experiment: as above; conditions: MCC and control cell lines, CellTiter-Glo viability, 72 h; series mostly up to 46 µM
Method in brief: as §2

UISO = experiment: as above; conditions: MCC and control cell lines, CellTiter-Glo viability, 72 h; series mostly up to 46 µM
Method in brief: as §2

HACAT [2] = experiment: as above; conditions: MCC and control cell lines, CellTiter-Glo viability, 72 h; at 44.8 µM (top of the series) unless noted
Method in brief: as §2

C33A = experiment: Primary qHTS to identify gynecologic anti-cancer compounds using libraries of approved drugs and bioactive compounds (AID 1345084); conditions: Gynecologic cancer cell panel viability, ATPlite luminescence, 48 h; series mostly up to 57.5 µM; note: nearly all actives have a fitted effect of over 55% in size
Method in brief: (§3)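 Cells, 1,000 per well, plated 16 h, then exposed 48 h at 37 C to compounds. Viability by ATPlite luminescence after 15 min at room temperature.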

CAOV3 = experiment: as above; conditions: Gynecologic cancer cell panel viability, ATPlite luminescence, 48 h; series mostly up to 57.5 µM
Method in brief: as §3

CASKI = experiment: as above; conditions: Gynecologic cancer cell panel viability, ATPlite luminescence, 48 h; series mostly up to 57.5 µM
Method in brief: as §3

Es-2 = experiment: as above; conditions: Gynecologic cancer cell panel viability, ATPlite luminescence, 48 h; series mostly up to 57.5 µM
Method in brief: as §3

HeLa = experiment: as above; conditions: Gynecologic cancer cell panel viability, ATPlite luminescence, 48 h; series mostly up to 57.5 µM
Method in brief: as §3

Hek293T = experiment: as above; conditions: Gynecologic cancer cell panel viability, ATPlite luminescence, 48 h, control line for the selectivity index; series mostly up to 57.5 µM
Method in brief: as §3

JEG-3 = experiment: as above; conditions: Gynecologic cancer cell panel viability, ATPlite luminescence, 48 h; series mostly up to 57.5 µM
Method in brief: as §3

OV90 = experiment: as above; conditions: Gynecologic cancer cell panel viability, ATPlite luminescence, 48 h; series mostly up to 57.5 µM
Method in brief: as §3

NIH3T3 = experiment: Cytotoxic Profiling of Annotated Libraries Using Quantitative High-Throughput Screening (AID 1296008); conditions: Five cell lines viability, CellTiter-Glo ATP luminescence, 48-72 h; max response: stronger effect = lower value; note: nearly all actives have a fitted effect of over 60% in size
Method in brief: as §1

MCC-26 = experiment: qHTS assay to identify novel small-molecules to repurpose for Merkel cell carcinoma treatment (AID 1296009); conditions: MCC and control cell lines, CellTiter-Glo viability, 72 h; series mostly up to 46 µM; note: nearly all actives have a fitted effect of over 60% in size
Method in brief: as §2

MKL-1 = experiment: as above; conditions: MCC and control cell lines, CellTiter-Glo viability, 72 h; series mostly up to 46 µM
Method in brief: as §2

WaGa = experiment: as above; conditions: MCC and control cell lines, CellTiter-Glo viability, 72 h; series mostly up to 46 µM
Method in brief: as §2
% is set by controls: 0 for no effect and ±100 for the full control effect; potency is the fitted concentration of half-maximal effect.

Cc1c2oc3c(C)ccc(C(=O)N[C@@H]4C(=O)N[C@H](C(C)C)C(=O)N5CCC[C@H]5C(=O)N(C)CC(=O)N(C)[C@@H](C(C)C)C(=O)O[C@@H]4C)c3nc-2c(C(=O)N[C@@H]2C(=O)N[C@H](C(C)C)C(=O)N3CCC[C@H]3C(=O)N(C)CC(=O)N(C)[C@@H](C(C)C)C(=O)O[C@@H]2C)c(N)c1=O (I: T[dV]P[Sar][NMeV] / II: T[dV]P[Sar][NMeV]; ester I:1-I:C, II:1-II:C; linker I:N-II:N via Actinocin(9to1))
active: Potency (HaCat [1]) 0.0188 µM | Potency (KB-3-1) 0.0206 µM | Potency (MCC-13) 0.0335 µM | Potency (MKL-2) 0.0038 µM | Potency (UISO) 0.0033 µM

Oc1ccc(Cl)c2cccnc12
inactive: outcome (HaCat [1]) | max response (KB-3-1) -11.9% | outcome (HACAT [2]) | Potency (C33A) | Potency (CAOV3) | Potency (CASKI) | Potency (Es-2) | Potency (HeLa) | Potency (Hek293T) | Potency (JEG-3) | Potency (OV90)

Oc1ccc(Cl)cc1Sc1cc(Cl)ccc1O
active: Potency (MKL-1) 21.1 µM | Potency (UISO) 18.8 µM | Potency (WaGa) 21.1 µM
inactive: max response (HaCat [1]) 2% | max response (NIH3T3) -21.9% | Potency (MCC-26) | Potency (CASKI) | Potency (OV90)

CCCCOc1cc(C(=O)NCCN(CC)CC)c2ccccc2n1
inactive: max response (HaCat [1]) 2.41% | max response (KB-3-1) 0.155% | Potency (MCC-13) | Potency (MCC-26) | Potency (MKL-1) | Potency (C33A) | Potency (CASKI) | Potency (Hek293T) | Potency (JEG-3)

Cc1ccc(O)c2ncccc12
active: Potency (MKL-1) 15 µM | Potency (MKL-2) 8.41 µM | Potency (UISO) 11.9 µM
inactive: max response (HaCat [1]) 2.26% | max response (KB-3-1) -5.97% | Potency (C33A) | Potency (CAOV3) | Potency (CASKI) | Potency (Es-2) | Potency (HeLa) | Potency (Hek293T) | Potency (JEG-3) | Potency (OV90)

COc1cc(N)c(Cl)cc1C(=O)NC1CCN(CCCOc2ccc(F)cc2)CC1OC (configuration not stated)
inactive: max response (HaCat [1]) -1.88% | max response (KB-3-1) 6.35% | Potency (MCC-13) | Potency (MCC-26) | Potency (MKL-1) | Potency (WaGa) | Potency (C33A) | Potency (CAOV3) | Potency (CASKI) | Potency (Es-2) | Potency (HeLa) | Potency (Hek293T) | Potency (JEG-3)
active: Potency (OV90) 25.1 µM

C[C@]12CCC(=O)C=C1[C@@H]1C[C@@H]1[C@H]1[C@@H]3[C@@H]4C[C@@H]4[C@@]4(CCC(=O)O4)[C@@]3(C)CC[C@@H]12
inactive: max response (HaCat [1]) -9.08% | max response (NIH3T3) -5.26% | Potency (MCC-13) | Potency (MCC-26) | Potency (MKL-1) | Potency (MKL-2) | Potency (CAOV3) | Potency (CASKI) | Potency (Es-2) | Potency (Hek293T) | Potency (JEG-3)
active: Potency (HeLa) 3.55 µM

O=C(Nc1ccc(Oc2ccc(Cl)cc2)c(Cl)c1)c1cc(I)cc(I)c1O
inactive: max response (HaCat [1]) 1.19% | max response (NIH3T3) 0.252% | Potency (MCC-13) | Potency (MKL-1) | Potency (MKL-2) | Potency (UISO) | Potency (WaGa) | Potency (C33A) | Potency (CAOV3) | Potency (CASKI) | Potency (Es-2) | Potency (HeLa) | Potency (Hek293T) | Potency (JEG-3)

COC1=CC(=O)C[C@@H](C)[C@]12Oc1c(Cl)c(OC)cc(OC)c1C2=O
active: Potency (HaCat [1]) 23.7 µM
inactive: max response (KB-3-1) -57.5% | Potency (MCC-13) | Potency (MCC-26) | Potency (MKL-2) | Potency (C33A) | Potency (CAOV3) | Potency (CASKI) | Potency (Es-2) | Potency (HeLa) | Potency (Hek293T) | Potency (JEG-3) | Potency (OV90)

CCCCOc1ccc(OCCCN2CCOCC2)cc1
inactive: max response (HaCat [1]) -3.82% | max response (KB-3-1) 3.23% | Potency (MCC-13) | Potency (MCC-26) | Potency (MKL-1) | Potency (MKL-2) | Potency (UISO) | Potency (WaGa) | Potency (C33A) | Potency (CAOV3) | Potency (CASKI) | Potency (Es-2) | Potency (HeLa) | Potency (Hek293T) | Potency (JEG-3) | Potency (OV90)

CC(C)N=C(N)/N=C(\N)Nc1ccc(Cl)cc1
inactive: max response (HaCat [1]) 0.505% | max response (KB-3-1) -14.7% | Potency (MCC-13) | Potency (MCC-26) | Potency (MKL-1) | Potency (HeLa) | Potency (Hek293T) | Potency (JEG-3) | Potency (OV90)

OC[C@H]1O[C@@H](n2cnc3c(=S)nc[nH]c32)[C@H](O)[C@@H]1O
inactive: Potency (MKL-2) | Potency (CAOV3)
active: Potency (HaCat [1]) 2.99 µM | Potency (NIH3T3) 1.88 µM | Potency (MCC-13) 2.11 µM | Potency (WaGa) 0.237 µM | Potency (C33A) 7.94 µM | Potency (CASKI) 2.24 µM | Potency (Es-2) 3.55 µM | Potency (HeLa) 3.16 µM | Potency (Hek293T) 10 µM | Potency (JEG-3) 2.51 µM | Potency (OV90) 8.91 µM

c1ccc(OCc2ccc(CCCN3CCOCC3)cc2)cc1
inactive: max response (HaCat [1]) 1.82% | max response (KB-3-1) 2.12% | Potency (MCC-13) | Potency (MCC-26) | Potency (MKL-1) | Potency (C33A) | Potency (CASKI) | Potency (Es-2) | Potency (HeLa) | Potency (JEG-3)

CCN(CCCc1ccccc1)CCCc1ccccc1
active: Potency (OV90) 28.2 µM
inactive: max response (HaCat [1]) 0.9% | max response (KB-3-1) -18.5% | Potency (MCC-13) | Potency (MCC-26) | Potency (MKL-1) | Potency (UISO) | Potency (WaGa) | Potency (C33A) | Potency (CASKI) | Potency (Es-2) | Potency (HeLa) | Potency (Hek293T) | Potency (JEG-3)

O=C(CCCN1CCC(O)(c2ccc(Br)cc2)CC1)c1ccc(F)cc1
inactive: max response (HaCat [1]) -2.82% | max response (KB-3-1) 3.87% | Potency (MCC-26) | Potency (MKL-1) | Potency (MKL-2) | Potency (C33A) | Potency (CASKI) | Potency (Es-2) | Potency (HeLa) | Potency (Hek293T) | Potency (JEG-3)

CCCCC(CC)CN=C(N)NC(N)=NCCCCCCN=C(N)NC(N)=NCC(CC)CCCC (configuration not stated)
active: Potency (HaCat [1]) 6.68 µM | Potency (MCC-13) 10.6 µM | Potency (MKL-1) 1.33 µM | Potency (MKL-2) 1.88 µM | Potency (UISO) 1.88 µM | Potency (WaGa) 2.66 µM | Potency (HeLa) 17.8 µM | Potency (OV90) 20 µM

O=C(O)c1cc2cc(Cc3cccnc3)ccc2o1
inactive: max response (KB-3-1) 4.6%

CCN(CC)C(=O)/C(C#N)=C/c1cc(O)c(O)c([N+](=O)[O-])c1
inactive: max response (HaCat [1]) -5.03% | max response (KB-3-1) 3.63% | Potency (MCC-13) | Potency (MCC-26) | Potency (C33A) | Potency (CAOV3) | Potency (CASKI) | Potency (Es-2) | Potency (HeLa) | Potency (Hek293T) | Potency (JEG-3)
